High-throughput results: PubChem, several laboratories
NLRP3 yeast inh: NALP3 inflammasome inhibitors in reconstituted yeast, primary screen, luminescence, uHTS; AID 2825, 2010; hit rate 0.39% among 330,000; Yeast reconstituted NLRP3/ASC/caspase-1, beta-gal luminescence, 24 h; inhibition, % at 10 µM;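 active means inhibition of 50% or more; inactive means inhibition below 50%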
CR mimetic SO: reduction of superoxide in aged yeast, primary screen, HTS. hit rate 0.18% among 330,000. superoxide response (% of plate mean), % at 10 µM. S. cerevisiae aged cells, superoxide DHE fluorescence; stronger effect = lower value;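 active means superoxide response under a set limit, about three screen SD below normal, cut at about 65% in these data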;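 further: yeast aged for seven days with compound at 30 °C before DHE staining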
TIM10 inh: growth inhibitors of isogenic TIM10 control yeast, primary screen, counter-screen for tim10-1 yeast inhibitor project, luminescence, uHTS. S. cerevisiae TIM10 strain growth, BacTiter-Glo luminescence, 24 h. inhibition, % at 10 µM. hit rate 1.4% among 330,000. AID 463195, 2010;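 active means inhibition of 40% or more at the single tested concentration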;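 further: wild-type TIM10 isogenic control strain grown at permissive 25 °C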
tim10-1 inh: growth inhibitors of tim10-1 mutant yeast, primary screen, luminescence, uHTS | S. cerevisiae tim10-1 ts strain growth, BacTiter-Glo, 24 h | inhibition, % at 20 µM | hit rate 2.2% among 330,000;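 active means inhibition of at least 40%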;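 further: mutant grown at 25 °C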
tim23-1 inh: growth inhibitors of tim23-1 mutant yeast, primary screen, luminescence, uHTS; S. cerevisiae tim23-1 growth, BacTiter-Glo luminescence, 24 h; inhibition, % at 20 µM; hit rate 1.3% among 330,000; AID 463212, 2010;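 active means growth inhibition of the mutant yeast at or above 50%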;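 further: temperature-sensitive mutant grown at 25 °C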
tim10-1 conf: growth inhibitors of tim10-1 mutant yeast, confirmation, single concentration, luminescence, S. cerevisiae; shares compounds with tim10-1 inh; S. cerevisiae tim10-1 ts strain growth, BacTiter-Glo, 24 h; inhibition, % at 20 µM; hit rate 56% among 7,400;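 active means inhibition of yeast growth at or above a set limit in either of two repeat tests at 20 µM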;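 further: tim10-1 mutant grown at permissive 25 °C to find synthetic lethal compounds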
TIM10 conf: growth inhibitors of wild-type TIM10 yeast, confirmation, counter-screen for tim10-1 synthetic lethality project, single concentration, luminescence, S. cerevisiae | inhibition, % at 10 µM | AID 463215, 2010 | hit rate 63% among 4,600 | shares compounds with TIM10 inh | S. cerevisiae tim10 strain growth, BacTiter-Glo luminescence, 24 h;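 active means inhibition of yeast growth at or above a set limit in either of two replicates at 10 µM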; further: this counterscreen used the strain with wild-type TIM10
tim23-1 confirm: tim23-1 mutant yeast growth inhibitors, confirmation, luminescence, single concentration; inhibition, % at 20 µM; S. cerevisiae tim23-1 growth, BacTiter-Glo luminescence, 24 h; shares compounds with tim23-1 inh; hit rate 83% among 4,400;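 active means inhibition above about 39% in either of two replicate wells at 20 µM, limit read from the data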;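 further: temperature-sensitive tim23-1 mutant grown at 25 °C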
Numbers stand for hits; . = inactive; / = no result given. This is a sample that favours compounds with a hit; in the whole collection about 3.8% have one here.

SMILES | NLRP3 yeast inh | CR mimetic SO | TIM10 inh | tim10-1 inh | tim23-1 inh | tim10-1 conf | tim23-1 confirm | others
COc1ccc(C)c2sc(NNC(=O)COc3ccccc3)nc12 | . | . | . | . | . | / | /
O=[N+]([O-])c1cc(Cl)cc2c1nc(NCCO)c1ccccc12 | . | . | . | 67.2 | 54.8 | 50.4 | 46.7
Cc1cccc(/C(N)=N/OC(=O)CCCc2ccccc2)c1 | . | . | 53 | 61 | 59 | 57 | 59 | TIM10 conf=45
O=[N+]([O-])c1cc(Br)c(OCc2nnc(-c3ccccc3)o2)c(Br)c1 | . | . | . | . | . | / | /
COc1ccc(NC(=O)c2cc(C3CC3)nc3c2cnn3C(C)C)cc1OC | . | . | . | . | . | / | /
CC(C)C(NC(=O)/C(=C/c1ccco1)NC(=O)c1ccc(Br)o1)C(=O)O (configuration not stated) | . | . | . | . | . | / | /
Cc1csc(NC(=O)C2CCCN(S(=O)(=O)c3ccc(Br)s3)C2)n1 (configuration not stated) | . | . | . | 46.2 | 55.0 | 37.9 | 50.7
C=CCc1ccccc1Oc1cc(OC)nc(N)n1 | . | / | . | . | . | / | /
O=C(Nc1ccccc1C(=O)N/N=C/c1ccco1)c1ccc(F)cc1 | . | . | . | 42 | 60 | 52 | 59
COC(C(=O)Nc1ccnn1C1CCN(Cc2cnn(C)c2)CC1)c1ccccc1 (configuration not stated) | . | . | . | . | . | / | /
Fc1ccc2cc(-c3ccccc3)ncc2c1 | . | . | . | . | . | / | /
Cc1sc(N)nc1-c1ccc(Oc2ccccc2)cc1 | . | . | . | 40 | 69 | 50 | 57
Clc1ncnc2scc(C3COc4ccccc4O3)c12 (configuration not stated) | . | . | . | 53 | 52 | . | .
Cc1ccc(S(=O)(=O)/N=C2\C=C(Nc3ccc(O)cc3)C(=O)c3ccccc32)cc1 | . | . | . | 64.2 | 50.9 | 74.2 | 70.5
O=C(c1cc(C2CC2)nc2ccc(Br)cc12)N1N=C(C(F)F)CC1(O)C(F)F (configuration not stated) | . | . | . | . | . | / | /
Cc1ccc(NC(=O)COC(=O)c2cc(Cl)ccc2[N+](=O)[O-])c(C)c1 | . | . | . | . | . | / | /
O=C1OC(c2ccc(F)cc2)=N/C1=C\C=C/c1ccccc1 | . | . | . | 50 | 76 | 40 | .
COc1ccccc1NC(=O)CSc1ccc(-c2ccco2)nn1 | . | . | . | . | . | / | /
CSc1ncc(OCc2ccccc2)c(=O)[nH]1 | . | . | . | . | . | / | /
Cc1onc(-c2ccccc2)c1C(=O)Oc1ccccc1 | . | . | . | . | . | / | /
Oc1c(Br)cc(Br)cc1/C=N/n1c(-c2ccccc2)n[nH]c1=S | . | . | . | 66.0 | 79.7 | 49.5 | 88.1
CCC(C)(C)NC(=O)C(c1ccc(OC)cc1)N(C(=O)CCC(=O)Nc1cc(C)on1)c1ccc2c(c1)OCCO2 (configuration not stated) | . | . | . | . | . | / | /
COC(=O)c1ccccc1NC(=O)CCS(=O)(=O)c1ccc(Br)s1 | . | . | . | 44 | 55 | 44 | 47
CC(C)N(CCC(=O)c1ccc2ccccc2c1)Cc1ccccc1 | . | . | . | 92 | 58 | 92 | 86
COc1cccc(CNCc2ccc(OC)cc2OC)c1 | . | . | . | . | . | / | /
C/C=C/c1ccc(OCCn2nnc3ccccc32)c(OC)c1 | . | . | . | . | . | / | /
O=C(C1CCCO1)N1CCN(C(=S)Nc2cc(F)cc(F)c2)CC1 (configuration not stated) | . | . | . | . | . | / | /
Cc1ccc(SCC(=O)OCn2nnc3ccccc3c2=O)cc1C | . | . | . | 42 | 67 | . | 51
COc1ccc(NC(=S)Nn2cnnc2)c(OC)c1 | . | . | . | . | . | / | /
